# Results as given in PubChem BioAssay AID540256 (National Center for Advancing Translational Sciences (NCATS), 2011).
# Hit rate of the full screen: of about 300,000 compounds, about 3,700 (1.2%) were called active. Entries that show only a call come without a potency. Another 20% or so got no clear call; they are omitted. Calls come from the whole dose curve; tested in HEK293 cells. For the sample, actives were picked, then their nearest neighbours and some compounds at random.
# Assay: qHTS for Inhibitors of binding or entry into cells for Lassa Virus; note: nearly all actives have a fitted effect of over 50% in size
# Settings: Lassa virus pseudotype entry inhibition, cell reporter; series mostly up to 37.9 µM
# Potency is the fitted concentration of half-maximal effect.
row,Compound,Potency
1,c1ccc2c(c1)OC1OC2Oc2ccccc21,inactive
2,CCOC(=O)CSc1nc2sc3c(c2c(=O)[nH]1)CC(C)(C)OC3,inactive
3,CN(Cc1cnccn1)C(=O)c1cc(COc2cccc(C(F)(F)F)c2)on1,inactive
4,CN(C(=O)CSc1cccc[n+]1[O-])C1CCCCC1,inactive
5,CC1CCN(C2=NC(=O)/C(=C/c3ccc(O)cc3)S2)CC1,inactive
6,CCOC(=O)N1CCN(C(=O)c2ccccc2N(Cc2ccccc2)S(=O)(=O)c2ccc(OC)cc2)CC1,7.08 µM (active)
7,O=C(Nc1ccc(NC(=O)c2cccs2)cn1)c1ccco1,3.98 µM (active)
8,Cc1c(NC(=S)NCc2ccc(F)cc2)cccc1[N+](=O)[O-],inactive
9,CC12C=C(C=Cc3ccc(F)cc3)C(C)(C1)C(c1ccc(F)cc1)CC2=O (stereo unspecified),inactive
10,CSCCC(NS(=O)(=O)c1ccccc1F)C(=O)N1CC=C(c2ccccc2)CC1 (stereo unspecified),inactive
11,COC(=O)Cc1nc2c(N)nc(N)nc2[nH]c1=O,inactive
12,O=C(/C(=C/c1cccc(Cl)c1)c1nc2ccccc2[nH]1)c1ccccc1,10 µM (active)
13,O=C(CN1C(=O)c2ccccc2S1(=O)=O)NC1CCCCC1,inactive
14,Cc1ccc(S(=O)(=O)N(CC(=O)N2CCc3ccccc3C2)c2cccc(Cl)c2)cc1,14.1 µM (active)
15,CCOC(=O)C1CCCN(C(=O)c2sc3nc(C)nc(N4CCOCC4)c3c2C)C1 (stereo unspecified),inactive
16,Cc1cc(C)c(C)c(S(=O)(=O)Nc2cccnc2)c1C,inactive
17,CCOc1ccc(CNC(=O)CCc2c(C)nn(-c3ccc(N4CCCCC4)nn3)c2C)cc1,inactive
18,COC1=CC(=O)OC(c2ccc(OC)cc2)C1 (stereo unspecified),inactive
19,O=C1CC(c2ccccc2)C(c2ccccc2)=NN1 (stereo unspecified),inactive
20,COc1ccc(/C=C(\NC(=O)c2ccc(OCC(C)C)cc2)C(=O)OCc2ccco2)cc1,12.6 µM (active)
21,CCn1c(=S)[nH]c2cc(S(=O)(=O)N3CCOCC3)ccc21,inactive
22,CCOc1ccc2oc(C(=O)N(CC)CC(=O)Nc3ccc(NC(C)=O)cc3)c(C)c2c1,inactive
23,c1ccc(-c2cc3c(NCC4COc5ccccc5O4)ncnc3s2)cc1 (stereo unspecified),11.6 µM (active)
24,COCOCCn1cc(CN2CCS(=O)(=O)N(Cc3ccc(-c4cccc(N(C)C)c4)cc3)C(CC(C)C)C2=O)nn1 (stereo unspecified),inactive
25,Cc1ccc(-n2c(SCC(=O)Nc3ncc(Cl)cc3Cl)nc3ccccc32)cc1,0.291 µM (active)
26,C[C@]12CCC(=O)C=C1C=CC1C2CC[C@@]2(C)C1CC[C@@]21CCC(=O)O1 (stereo partly specified),inactive

row,Compound,Potency
1,S=C(NN=C1CCN(Cc2ccccc2)CC1)NC1CCCCC1,inactive
2,O=c1c2c(nc3nc[nH]n13)CCC2,inactive
3,COc1ccc(C(=O)Nc2ccc(NC(=O)C(C)C)nc2)cc1,inactive
4,COc1ccccc1C(=O)NC(CCSC)C(=O)N1CCN(C/C=C/c2ccccc2)CC1 (stereo unspecified),inactive
5,O=C(CSC(=S)N1CCOCC1)c1cc(Br)cc(Br)c1O,inactive
6,Cc1cccc(N2CCN(C(=O)Cn3ncc4c5ccccc5n(C)c4c3=O)CC2C)c1 (stereo unspecified),inactive
7,COc1ccc(CS(=O)/C(Cl)=C(/Cl)C(=O)Nc2ccc(OC)nc2)cc1 (stereo unspecified),3.98 µM (active)
8,O=C(COC(=O)c1ccc(O)cc1O)NC(=O)c1ccccc1,inactive
9,Nc1c(-c2ccccc2)nnn1Cc1ccccc1,inactive
10,O=C(CN(Cc1ccccc1)C(=O)CCC(=O)Nc1ccccn1)NCCc1ccccc1,inactive
11,O=C(/C=C/c1ccccc1)N1CCN(Cc2cc(=O)n3nc(-c4ccccc4F)sc3n2)CC1,inactive
12,Cc1cc(S(=O)(=O)Nc2ccc(C(=O)NCC(c3ccco3)N3CCCC3)cc2)ccc1F (stereo unspecified),inactive
13,C=CCNC(=O)c1ccc(C)c(Br)c1,inactive
14,O=C(Nc1ccc2ccccc2c1)Nc1ccc2snnc2c1,12.6 µM (active)
15,COCCNc1cc(-c2ccccc2)nc2cc(-c3cccc(F)c3)nn12,inactive
16,Cc1ccccc1NC(=O)Cn1cc(C(=O)C2CC2)c2ccccc21,inactive
17,COc1ccccc1CNS(=O)(=O)c1cc(C(=O)NCc2ccccn2)c(Cl)cc1Cl,inactive
18,CCOc1cc(N2CCOCC2)c(OCC)cc1NC(=O)COc1cccc2cccnc12,6.31 µM (active)
19,Fc1cc(Br)ccc1NC(=S)Nc1cccnc1,inactive
20,Cn1c2ccccc2c2c(C(=O)N3CCN(c4ccc(F)cc4)CC3)cn(C3CCCC3)c(=O)c21,10 µM (active)
21,O=[N+]([O-])c1cc(Br)c(O)c(/C=N/Nc2nc3ccccc3s2)c1,inactive
22,COC(=O)c1sc(N2CCN(Cc3ccccc3)CC2)nc1N,inactive
23,NC(=O)c1nsc(C(=O)N(CCCN2CCOCC2)C(C(=O)NC2CCCCC2)c2ccc(Cl)cc2)c1N (stereo unspecified),inactive
24,O=C(CN1CCN(c2ccccn2)CC1)N1CCc2ccccc21,inactive
25,O=C(Oc1cccc(N2C(=O)C3C4c5ccccc5C(c5ccccc54)C3C2=O)c1)c1ccco1 (stereo unspecified),8.91 µM (active)
26,Cc1nc(C)c(C(=O)N(c2ccc(C)c(C)c2)C(C(=O)NCc2ccco2)c2ccccc2)s1 (stereo unspecified),4.61 µM (active)

row,Compound,Potency
1,CCOc1ccc(N(Cc2ccccc2)C(=O)c2nc(S(C)(=O)=O)ncc2Cl)cc1,2.51 µM (active)
2,O=C(Cc1ccc(Br)cc1)N1CCN(c2ccccn2)CC1,inactive
3,NS(=O)(=O)c1ccc(CCNc2nc(C(F)(F)F)nc3ccccc23)cc1,inactive
4,CN1CCN(CCCCOc2cccc3ccccc23)CC1,inactive
5,COc1ccc(/C=C(/NC(=O)c2ccco2)C(=O)Nc2ccc(C(C)=O)cc2)cc1,inactive
6,Cc1nc(N2CCC(C)CC2)c2c(C)c(C(=O)Nc3cc(F)ccc3C)sc2n1,inactive
7,NC1=NOC(=O)C1C1CCCCC1 (stereo unspecified),inactive
8,COc1ccc(-c2nc(-c3ccccc3)no2)c(OC)c1,1.64 µM (active)
9,NS(=O)(=O)c1ccc(CNC(=O)c2cccc(S(=O)(=O)N3CCc4ccccc43)c2)cc1,inactive
10,O=C(c1ccc(F)c(S(=O)(=O)N2CCOCC2)c1)N(CCc1ccccc1)Cc1ccccc1,inactive
11,CCCOc1ccc(C(=O)NCCc2ccccc2)cc1,2.51 µM (active)
12,CN(Cc1ccccc1)C(=O)CSc1nc2ccccc2[nH]1,inactive
13,CN(C)C(CNC(=O)c1cc2ccccc2o1)c1ccccc1 (stereo unspecified),inactive
14,CCOc1ncccc1C(=O)Nc1ccc2c(c1)OCCO2,inactive
15,O=C(CSc1nc2[nH]ncc2c(=O)n1-c1ccccc1)N1CCCc2ccccc21,inactive
16,O=C(CSc1nnc(-c2ccncc2)o1)Nc1cccc(Cl)c1,inactive
17,O=C(N/N=C/c1ccc(O)c2ccccc12)c1cccnc1,inactive
18,CCC(=O)c1ccc(OC(=O)/C=C/c2cc(OC)c(OC)c(OC)c2)cc1,inactive
19,COc1ccc(-c2cc(=O)oc3cc(OC(C)C(=O)Nc4ccc(CN5CCOCC5)cc4)ccc23)cc1 (stereo unspecified),inactive
20,CCN(CC)c1ccc(/C=N/Nc2nc(C)cc(=O)[nH]2)cc1,inactive
21,Cc1ccc(-c2csc(NC(=O)c3cnccn3)n2)cc1C,inactive
22,COc1cccc(NC(=O)c2ccc3c(SCC(=O)O)c4c(nc3c2)CCCC4)c1,inactive
23,O=C(c1cccs1)n1nc(NCc2ccccc2)nc1NCc1ccccc1,10 µM (active)
24,COc1cccc(N(CC(=O)N2CCc3ccccc3C2)S(C)(=O)=O)c1,inactive
25,CCOc1ccc(NC(=O)CSc2nncn2C)cc1,inactive
26,S=C(Nc1ccccc1)Nc1ccc2ccccc2c1,inactive

row,Compound,Potency
1,c1ccc(CCc2ccccn2)cc1,inactive
2,Oc1[nH]c2ccccc2c1N=Nc1c(F)c(F)c(F)c(F)c1F,inactive
3,Cc1ccc(Oc2ccc(N)cc2)cc1,inactive
4,OC(COc1ccccc1)CN1CCN(c2cccc(Cl)c2)CC1 (stereo unspecified),inactive
5,COC(=O)Nc1nc2ccc(Sc3ccccc3)cc2[nH]1,inactive
6,COc1cc2c(cc1O)[C@H](Cc1ccc(Oc3cc(C[C@@H]4NCCc5cc(OC)c(O)cc54)ccc3O)cc1)NCC2,inactive
7,C/C(=N\NC(=O)Cc1ccc(F)cc1)c1ccc(F)cc1,inactive
8,COCC(C)n1c(SCC(=O)NC2CCCCC2C)nc2ccccc2c1=O (stereo unspecified),inactive
9,COC(=O)CNC(=O)c1ccc(OC2CCN(C(=O)C3CC3)CC2)cc1,inactive
10,Cc1cc(C)c2nc(-c3ccco3)cc(C(=O)O)c2c1,inactive
11,N#C/C(=C/c1ccc(N2CCCCC2)o1)C(=O)NCCc1c[nH]c2ccccc12,7.08 µM (active)
12,COc1ccc(OC)c(NC(=O)c2sc3nc(C)cc(C)c3c2N)c1,inactive
13,Cc1nc(/N=C(\N)NC(=O)NC2CCCCC2)nc2ccccc12,22.4 µM (active)
14,Cc1ccc(Nc2c(O)nc[nH]c2=O)cc1C,inactive
15,Cc1ccc(C(=O)NC(C)c2ccccc2)cc1Br (stereo unspecified),11.6 µM (active)
16,O=C1C2C3C=CC(C3)C2C(=O)N1c1ncc([N+](=O)[O-])s1 (stereo unspecified),inactive
17,CC1CCC2CCCCC2N1C(=O)c1cc([N+](=O)[O-])cc([N+](=O)[O-])c1 (stereo unspecified),inactive
18,CC1CCN(c2ccc(-c3ccc(NC(=O)c4ccco4)cc3)nn2)CC1,inactive
19,CCOc1ccc(S(=O)(=O)Nc2ccc(OC)nc2)cc1,inactive
20,Cc1ccc(-c2nn(-c3ccc(F)cc3)cc2C(=O)NCC(c2cccs2)N2CCOCC2)cc1 (stereo unspecified),inactive
21,COc1ccc(N2CCN(CCNC(=O)Nc3cc(Cl)ccc3Cl)CC2)cc1,inactive
22,CCOC(=O)C(C)Sc1nc2ccccc2c(=O)n1CC1CCCCC1 (stereo unspecified),inactive
23,CC(C)c1ccc(S(=O)(=O)N2CCN(C(=O)CN3C(=O)NC(C)(c4ccccc4)C3=O)CC2)cc1 (stereo unspecified),inactive
